This passage reports activity change, negative = inhibition results from PubChem BioAssay AID493248 (Broad Institute, 2011).

Structures are written as SMILES. Screen size: about 2,300 compounds; about 1,400 (61%) were called active. Another 7% or so got no clear call; they are omitted. How the calls were made is not given here. So high a share suggests a set chosen from earlier hits. A selection follows. Potency and affinity values are given separately.

Chain of FAD-linked sulfhydryl oxidase ALR (Homo sapiens) (P55789 whole entry, looked up): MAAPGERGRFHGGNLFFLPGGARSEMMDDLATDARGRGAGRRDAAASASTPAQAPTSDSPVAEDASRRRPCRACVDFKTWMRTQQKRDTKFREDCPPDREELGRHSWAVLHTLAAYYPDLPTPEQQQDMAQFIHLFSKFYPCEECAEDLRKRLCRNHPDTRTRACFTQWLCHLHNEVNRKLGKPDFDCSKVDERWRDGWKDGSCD

The assay concerns the target FAD-linked sulfhydryl oxidase ALR (Homo sapiens) (UniProt P55789). The assay is described as follows: ALR-catalysed DTT oxidation blockers – biochemical, H2O2 detection, luminescence, cherry-pick, dose response (AID 493248). As to conditions: purified ALR, H2O2 HRP-luminol luminescence; at 10 µM (top of the series).
Turning to `NNC(=O)c1cc(O)c(O)c(O)c1`, the activity change, negative = inhibition is 8.57%.

For the molecule `COc1c(Cl)cc(C(=O)NN)cc1Cl`, the activity change, negative = inhibition is -36.3%.

For the molecule `CCCc1cc(=O)[nH]c(SCc2cccnc2)n1`, the activity change, negative = inhibition is -44.3%.

In the case of `CC1(C)CN(c2ccccc2)N(C(=O)c2ccc(F)cc2)C1=O`, the activity change, negative = inhibition is -46.1%.

In the case of `COc1cc(/C=N/O)cc(Br)c1OC`, the activity change, negative = inhibition was determined as 21.8%.

In the case of `CCN(CC)CC(=O)c1ccc(-c2ccccc2)cc1`, the activity change, negative = inhibition was -34.7%.

As to `CCc1ccccc1Nc1ccc(C(=O)O)cc1N`, the activity change, negative = inhibition was -23%.

As for `Oc1ccc(-c2cnns2)c(O)c1`, the activity change, negative = inhibition was -104%.

Consider `N[C@@H](Cc1ccccc1)c1nnc(SCc2ccccc2Cl)o1`, for which the activity change, negative = inhibition was -33.5%.

In the case of `O=C(O)c1cc([N+](=O)[O-])c(Sc2nc3ccccc3[nH]2)c([N+](=O)[O-])c1`, the activity change, negative = inhibition was -46.4%.

Turning to `COc1cccc(NC(=O)c2c([N+](=O)[O-])cnn2C)c1`, the activity change, negative = inhibition is -15.3%.

For `Nc1ccccc1C(O)(Cc1ccccc1)c1ccccc1` (configuration not stated), the activity change, negative = inhibition is -3.4%.

With `Fc1ccccc1Nc1n[nH]c(=S)s1`, the activity change, negative = inhibition is -40.4%.

As to `COc1cc(/C=N/Nc2ccc([N+](=O)[O-])cn2)cc(OC)c1O`, the activity change, negative = inhibition is -73.9%.

`C=C(C)C(=O)Nc1ccc(NC(C)C)cc1`: the activity change, negative = inhibition was found to be 266%.

`CC(Nc1ccccc1)c1cc(Cl)ccc1O` (configuration not stated): the activity change, negative = inhibition was -48.4%.

With `COc1ccccc1N(Cc1ccccc1)S(=O)(=O)c1cc(C(=O)O)ccc1Cl`, the activity change, negative = inhibition is -48.6%.

For the molecule `Cc1ccc2c(CN3CCC(C(N)=O)CC3)cc(=O)oc2c1C`, the activity change, negative = inhibition is -10.9%.

Consider `CN(C)Cc1c(O)ccc2c3c(c(=O)oc12)CCCCC3`, for which the activity change, negative = inhibition was determined as 148%.

For the molecule `Cn1ccnc1SCc1cn2ccccc2n1`, the activity change, negative = inhibition was -1.35%.

Regarding `O=C(c1cc(-c2ccc(O)cc2)on1)N1CCN(c2ccccc2)CC1`, the activity change, negative = inhibition stood at 418%.

As for `S=c1[nH]ncn1NCc1ccc(Cl)cc1Cl`, the activity change, negative = inhibition was -23.3%.

For the molecule `Cc1cc(-c2n[nH]c(=S)n2/N=C/c2cccc([N+](=O)[O-])c2)n[nH]1`, the activity change, negative = inhibition was -55.9%.

As for `COc1cc(/C=C2\SC(=S)N(NC(=O)c3cccnc3)C2=O)ccc1O`, the activity change, negative = inhibition is -97.7%.

On to `Cc1nnc(Nc2ccc3c(c2)OCO3)c2ccccc12`, for which the activity change, negative = inhibition was 20.5%.

Regarding `Cc1csc2nc(CSc3ccc(Cl)cc3)cn12`, the activity change, negative = inhibition is -28.1%.

For the molecule `c1ccc(Nc2c(-c3ccco3)nc3ccccn23)cc1`, the activity change, negative = inhibition was -67%.

In the case of `COc1ccc(-n2c(-c3ccc(OC)c(OC)c3)n[nH]c2=S)cc1`, the activity change, negative = inhibition is -27%.

Take `CCN1CC(c2ccccc2)C(c2ccc(Cl)cc2)=N1` (configuration not stated): the activity change, negative = inhibition was -26.4%.

On to `O=C(Nc1cccs1)Nc1ccccc1Cl`, for which the activity change, negative = inhibition is -59.6%.

Turning to `CN1c2ccccc2Sc2cc(N)ccc21`, the activity change, negative = inhibition was -71%.

`O=C(O)C1C(c2ccccc2)C(C(=O)Oc2ccc(O)cc2)C1c1ccccc1` (configuration not stated): the activity change, negative = inhibition was -97.2%.

On to `CN(C)c1ccc(/C=N/OC(=O)Nc2ccccc2)cc1`, for which the activity change, negative = inhibition was -22.3%.

Take `CCCCN1C2=NC(c3ccccc3)CN2c2ccccc21` (configuration not stated): the activity change, negative = inhibition is -14%.

With `Fc1ccc(CN2C3=NCCN3c3ccccc32)cc1`, the activity change, negative = inhibition was -38.3%.

For the molecule `COc1cc(NC(=O)CN2C(=O)C(c3ccccc3)=NC2(C)C)cc(OC)c1`, the activity change, negative = inhibition is -10%.

With `CCN(CC)S(=O)(=O)c1ccc(NC(=O)c2c(-c3ccccc3)noc2C)cc1`, the activity change, negative = inhibition was -1.33%.

Take `COc1cc(/C=N\NC(=O)c2ccc(Cn3cc(Br)c([N+](=O)[O-])n3)o2)cc(OC)c1O`: the activity change, negative = inhibition is -36.4%.

Consider `CC(C)CC1(C(=O)O)NC(c2ccccc2O)C2C(=O)N(C(C)C)C(=O)C21` (configuration not stated), for which the activity change, negative = inhibition was -7.77%.

For `COc1ccc(CN2C(=O)C3C4C=CC(C4)C3C2=O)cc1` (configuration not stated), the activity change, negative = inhibition was determined as 24.9%.

With `COc1ccc(NCc2ccc3c(c2)OCO3)cc1Cl`, the activity change, negative = inhibition is -12.5%.

In the case of `COc1ccc(CNc2ccccc2)cc1Br`, the activity change, negative = inhibition was -3.19%.

As to `CCN(CC)c1ccc(NC(=O)CN2C(=O)CSc3ncccc32)c(C)c1`, the activity change, negative = inhibition is -11.2%.

For the molecule `Cc1cc2nc3ccc(N(C)C)cc3nc2cc1N`, the activity change, negative = inhibition is -98.1%.

As to `CC1C/C(=N/NC(=O)c2cccc(F)c2)c2ccc(O)cc2C1` (configuration not stated), the activity change, negative = inhibition was -63.8%.

On to `CNC(=O)CN1C(=O)c2ccccc2S1(=O)=O`, for which the activity change, negative = inhibition amounted to 14%.

As for `COc1ccc(-c2csc(Cc3nnc4n3CCCCC4)n2)cc1OC`, the activity change, negative = inhibition is -2.63%.

`CCN1CCn2c3c(c4cc(C)ccc42)CCCC31` (configuration not stated): the activity change, negative = inhibition is 32.6%.

As for `CCc1oc2ccccc2c1C(=O)c1cc(Br)c(O)c(Br)c1`, the activity change, negative = inhibition is -16.5%.

As for `Cc1cccc(NNC(=O)C(=O)NNc2cccc(C)c2)c1`, the activity change, negative = inhibition was -2.1%.

On to `COC(=O)c1c(N)sc2c1CC(C)(C)OC2`, for which the activity change, negative = inhibition was 0.616%.

Consider `Cc1cc(C)cc(N(CC(=O)NCc2ccco2)S(=O)(=O)c2c(C)noc2C)c1`, for which the activity change, negative = inhibition was -11.1%.

On to `Cc1ccc(N(C)S(=O)(=O)c2cccc(C(=O)Nc3nnc(C4CC4)s3)c2)cc1`, for which the activity change, negative = inhibition came out at 41.9%.

Turning to `CCSc1nnc(NC(=O)C2CCCN(S(=O)(=O)c3cnc[nH]3)C2)s1` (configuration not stated), the activity change, negative = inhibition amounted to 4.79%.

Take `Cc1cc(C(=O)Nc2nc3c(C)cccc3s2)c(C)o1`: the activity change, negative = inhibition is -29%.

`COc1cccc(CNc2nc3ccccc3n2CCN2CCCCC2)c1`: the activity change, negative = inhibition came to 73.7%.

In the case of `Cc1[nH]oc(=O)c1N=Nc1c(Cl)cccc1Cl`, the activity change, negative = inhibition is -48.5%.

Turning to `O=S(=O)(c1cccs1)n1cnc2ccccc21`, the activity change, negative = inhibition was -2.54%.

Consider `Cc1cc(Cc2ccc(N)c(C)c2)ccc1N`, for which the activity change, negative = inhibition turned out to be 12.8%.

Consider `C=CCSc1nnc2c(n1)OC(c1ccco1)Nc1ccccc1-2` (configuration not stated), for which the activity change, negative = inhibition is -91.3%.

On to `COc1cc(C(=S)NC2CCCCC2)ccc1O`, for which the activity change, negative = inhibition amounted to 99.8%.

On to `COC(=O)c1ccn(CC(=O)NC2CCCCC2)n1`, for which the activity change, negative = inhibition was -5.32%.
